Mtb bLac sens = beta-lactam sensitization of Mtb H37Rv; M. tuberculosis H37Rv growth with meropenem, percent inhibition; inhibition, % at 25 µM; 330,000 tested, 0.27% active; AID 434955; call rule not given here;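 also: growth measured after seven days incubation then overnight dye step; 0% = bacteria only wells and 100% = bacteria with antibiotic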
GDH-TPI counter-1 = GDH-TPI coupled enzyme inhibition counter-screen; GDH-TPI coupled enzyme counterscreen, NADH absorbance; inhibition, % at 4.8 µM; 360,000 tested, 1.2% active; in the data active = inhibition above about 30%;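 also: 0% = DMSO wells and 100% = wells lacking the enzyme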
Rv3671c inh = inhibitors of M. tuberculosis serine protease Rv3671c | 320,000 tested, 0.048% active | inhibition, % at 5.96 µM | P9WHR9; in the data active = inhibition above about 38%;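 also: extracellular domain of Rv3671c used as enzyme; 0% = enzyme with DMSO and 100% = no enzyme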
Target sequence (P9WHR9 whole entry, looked up, the tested form may be a part): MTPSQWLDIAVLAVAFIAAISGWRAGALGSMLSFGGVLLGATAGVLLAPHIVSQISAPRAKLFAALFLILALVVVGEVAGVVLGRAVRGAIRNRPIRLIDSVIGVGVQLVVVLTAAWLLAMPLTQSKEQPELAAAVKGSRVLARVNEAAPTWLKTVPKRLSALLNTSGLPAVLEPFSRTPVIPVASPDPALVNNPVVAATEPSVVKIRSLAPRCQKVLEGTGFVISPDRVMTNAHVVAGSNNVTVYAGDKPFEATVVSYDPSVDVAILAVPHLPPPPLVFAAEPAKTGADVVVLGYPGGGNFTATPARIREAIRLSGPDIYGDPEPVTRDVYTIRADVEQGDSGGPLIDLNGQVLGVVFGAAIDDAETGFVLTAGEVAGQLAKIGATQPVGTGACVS
FBA Mtb inh = Mtb fructose-bisphosphate aldolase inhibition; P9WQA3; purified M. tuberculosis FBA, fluorescence read-out; inhibition, % at 1 µM; 360,000 tested, 2.3% active; AID 588726;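 also: 0% = vehicle and 100% = reference inhibitor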
FadD28 FP inh = M. tuberculosis FadD28 bisubstrate binding inhibition; FadD28 bisubstrate probe binding, fluorescence polarization; inhibition, % at 12.5 µM; 360,000 tested, 0.22% active; in the data active = inhibition above about 8.5%, passing the limit was not always enough; inconclusive = no clear call, values can overlap the other calls
UGM FP inh = inhibitors of M. tuberculosis UDP-galactopyranose mutase; inhibition, % at 10 µM; purified UGM, fluorescence polarization probe displacement; P9WIQ1; 320,000 tested, 0.06% active; AID 504406; in the data active = inhibition above about 10%, passing the limit was not always enough; inconclusive = no clear call, values can overlap the other calls
Mtb FBA confirm = Mtb FBA inhibition, confirmed; shares compounds with FBA Mtb inh; purified M. tuberculosis FBA, fluorescence read-out; inhibition, % at 1 µM; 5,600 tested, 78% active;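 also: 0% = vehicle wells and 100% = reference inhibitor wells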
GDH-TPI counter-2 = counter-screen for M. tuberculosis FBA inhibitors: GDH-TPI coupled enzyme inhibition | shares compounds with FBA Mtb inh | GDH-TPI coupled enzyme counterscreen, fluorescence | inhibition, % at 1 µM | 5,600 tested, 81% active | AID 652141; in the data active = inhibition above about 10%
GDH-TPI DR = GDH-TPI dose response counter-screen for Mtb FBA; shares compounds with FBA Mtb inh; GDH-TPI coupled enzyme assay, fluorescence, artifact counterscreen; IC50, µM; 170 tested, 79% active; call rule not given here
An asterisk follows results filed as active; ? = inconclusive; . = no result shown; + = active, no number. This is a sample that favours compounds with a hit; in the whole collection about 3.7% have one here. Rule as the data show it, unless noted: active = inhibition above about 27%; inactive = the rest.

SMILES	Mtb bLac sens	GDH-TPI counter-1	Rv3671c inh	FBA Mtb inh	FadD28 FP inh	UGM FP inh	Mtb FBA confirm	GDH-TPI counter-2	others
COCCNC(=O)Cc1c(C)c2c(cc(C)c3c(C)coc32)oc1=O	-11	1	-6	38*	-3	-1	159*	125*
CCc1cc(C(=O)OCC(=O)N2CCC(c3ccccc3)=N2)sc1C	37	6	-13	5	-1	2	.	.
CCC(c1nnnn1-c1ccc2c(c1)OCCO2)N1CCN(C/C=C/c2ccccc2)CC1 (stereo not drawn)	.	.	.	-1	-3	.	.	.
Cc1ccc(NC(=O)CN(C)C(=O)C(C)OC(=O)c2ccccc2NCCO)cc1 (stereo not drawn)	-3	8	13	92*	-1	-2	98*	73*
O=C(O)CCCCCN1C(=O)/C(=C\c2ccncc2)SC1=S	42	16	-5	3	2	0	.	.
C/C(=N\NC(=O)c1ccc(F)cc1)c1ccc(N2CCOCC2)cc1	-2	18	-8	2	1	1	.	.
O=c1[nH]cc(CCc2ccccc2)c(=O)[nH]1	.	7	.	0	-3	.	.	.
CCOC(=O)N1CCN(C(=O)c2cc(-c3ccc(OCC)cc3)nc3ccccc23)CC1	26	26	3	77*	-2	-2	103*	71*
Cc1ccc(C)c(N(CC(=O)Nc2ccc(-c3nc4ccc(C)cc4s3)cc2)S(C)(=O)=O)c1	5	16	-10	24	0	0	.	.
Cc1noc(/C=C/N(C)C)c1S(=O)(=O)N1CCC(C(=O)Nc2ccc(Cl)cc2)CC1	-4	28	-47	0	-1	2	.	.
CNc1oc(-c2ccc(OCc3ccccc3)cc2)nc1C#N	72	6	3	74*	-2	1	84*	70*
Cc1ccc2nc(NC(=O)CN3CCN(c4ccccn4)CC3)sc2c1	3	4	-4	5	0	0	.	.
CCc1cc(=O)oc2cc(C)cc(OCC(=O)NC3CCN(Cc4ccccc4)CC3)c12	1	15	-4	40*	0	-2	1	3
N#CCCN(C(=O)COc1ccc(F)cc1Br)c1ccccc1F	8	-6	5	28*	-4	-4	20	-4	GDH-TPI DR=>10
CC(NS(=O)(=O)c1cn(C)c(=O)n(C)c1=O)c1ccccc1 (stereo not drawn)	5	-1	2	-1	0	1	.	.
COc1cc(OC)cc(-c2c(-c3ccc(F)cc3)c3cc(-c4ccc5[nH]ccc5c4)ccc3n2C)c1	-1	25	-8	49*	-3	-2	-4	-5
COc1cc2c(N3CCOCC3)cc(O)c(CC(=O)Nc3ccccc3)c2cc1OC	-4	3	-1	31*	0	-2	6	-4
COc1ccc2nc(C(c3ccc(C)cc3)n3c(-c4ccccc4Br)nc4ccccc43)[nH]c2c1 (stereo not drawn)	.	.	.	52*	-2	.	+	+
CC(C)NC(=O)c1cc2c(=O)n3ccccc3nc2s1	-4	-12	4	-3	1	-1	.	.
COc1ccc2cc(C(=O)C3CCCN(C(=O)/C=C/c4ccccn4)C3)ccc2c1 (stereo not drawn)	12	11	-14	57*	-3	1	55*	48*
O=C(O)CCN1C(=O)c2ccc(NC(=O)C(c3ccccc3)c3ccccc3)cc2C1=O	-3	10	8	36*	-2	-1	-4	-6
CCOC(=O)CCc1c(C)nc2cc(-c3ccccc3OC)[nH]n2c1=O	0	-6	4	28*	0	1	138*	124*

Assay outcomes: PubChem, several laboratories
